Source: PubChem
Shown are actives, neighbours in structure and some others; about 1.7% of the full set was active somewhere.
CCHFV vOTU inh: blocks the CCHF virus ovarian tumor domain protease; inhibition, % at 11.5 µM; CCHFV vOTU protease, Pep-AMC fluorescence; 370,000 compounds, 0.55% hits; in the data active = inhibition above about 30%
Mtb hypoxia rep: Mtb hypoxia fluorescent reporter inhibition; fluorescence inhibition, % (concentration not given with the values); M. tuberculosis hypoxia-regulated fluorescent reporter, fluorescence; 300,000 compounds, 0.1% hits; in the data active = fluorescence inhibition mostly above about 23%, no sharp cut-off; inactive = mostly below about 17%
ugtP null kill: compounds lethal to S. aureus RN4220 ugtP deletion mutant. OD600 growth, 16 h. growth inhibition, % (no concentration beside the values). 330,000 compounds, 0.54% hits; in the data active = growth inhibition above about 68%
Vc quorum ag: induces V. cholerae light production without autoinducers; 350,000 compounds, 0.16% hits; V. cholerae BH1578 lux reporter, luminescence, 6 h; activation, % at 18.7 µM; in the data active = activation mostly above about 9.7%, no sharp cut-off
PfHsp40 rescue: rescue of PfHsp40-mediated yeast toxicity | S. cerevisiae expressing PfHsp40, growth rescue, ATP luminescence | growth rescue, % at 12.5 µM | 340,000 compounds, 0.68% hits; in the data active = growth rescue above about 28%, passing the limit was not always enough;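 note: yeast W303a lacking pdr1 and pdr3 grown in galactose medium; growth measured after three days at 30 °C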
RN4220 kill: kills Staphylococcus aureus RN4220; S. aureus RN4220 growth, OD600, 16 h; inhibition, % (no concentration beside the values); 330,000 compounds, 0.33% hits; in the data active = inhibition above about 85%
A number is an active result; n = inactive; x = not tested or not shown.

SMILES	CCHFV vOTU inh	Mtb hypoxia rep	ugtP null kill	Vc quorum ag	PfHsp40 rescue	RN4220 kill
CC1=NNC(=O)C1CCC(=O)NN=Cc1ccccc1[N+](=O)[O-] (stereo not given)	x	n	n	x	x	n
O=C(CC1CC2CCC1C2)Nc1nc(-c2ccccn2)cs1 (stereo not given)	n	n	n	n	438.1	n
COc1cc(C=NNC(=O)c2ccc(CN3C(=O)c4cccc5cccc3c45)cc2)cc(OC)c1O	x	n	n	x	x	n
S=c1[nH]nc(-c2ccccn2)n1N=Cc1ccc(-c2ccccc2Br)o1	x	n	n	x	x	n
O=C(NC(NC1CCS(=O)(=O)C1)C(=O)c1cccs1)c1ccccc1 (stereo not given)	n	n	n	x	x	n
CCCCCCCCCCCC1=C(O)C(=O)C=C(O)C1=O	x	x	100	n	n	99
Cc1c(N2C(=O)CSC2=NN=Cc2ccc(Cl)cc2)c(=O)n(-c2ccccc2)n1C	x	n	n	x	x	n
COC(=O)c1c(-c2ccccc2)csc1NC(=O)c1ccco1	n	n	n	n	n	n
CC(=O)Nc1ccccc1NC(=O)CC(C)=NNC(=O)C1CCCCC1	x	n	n	x	x	n
Cc1ccc(Nc2ccc(-n3ccnc3)nn2)cc1C	n	n	n	n	66	n
COc1cc([N+](=O)[O-])cc(/C=N/NC(=O)C(C)Nc2cccc3ccccc23)c1O (stereo not given)	n	x	x	n	n	x
CCCc1cc(=O)oc2c(C)c3occ(C)c3cc12	n	n	n	23	n	n
CCOC(=O)c1sc(=S)n(-c2ccc(OC)cc2)c1C	n	n	n	n	x	n
C=CCCC(Cc1ccc(F)cc1)C(=O)OCC(Cc1c[nH]c2ccccc12)NC(=O)C(CC=C)CC(=O)NC(CO)Cc1ccccc1 (stereo not given)	x	n	n	x	x	n
Cc1cc2n(n1)C(c1c[nH]c3ccccc13)Nc1ccccc1-2 (stereo not given)	x	n	99.3	n	n	99.2
O=C1C2C(c3ccc(Cl)cc3)N3C(=O)N(c4cccc(Cl)c4)C(=O)[C@@]3(Cc3ccc(Cl)cc3)C2C(=O)N1C1CCCCC1 (stereo not given in full)	x	n	n	x	x	n
COc1cc(OC)c(C(=O)Nc2ccc(C(=O)c3ccccc3)cc2)cc1OC	n	n	n	n	154.0	n
O=C1c2ccccc2C(=O)c2cc(S(=O)(=O)Nc3ccccc3)ccc21	n	n	89	n	n	96
O=C(NN=Cc1cc(Br)c(Br)o1)C1COc2ccccc2O1 (stereo not given)	x	n	n	x	x	n
Nc1c(Cl)cc(C2=NCCn3c2c2ccc([N+](=O)[O-])cc2[n+]3[O-])cc1Cl	n	44.5	n	n	n	n
CCOC(=O)[C@@H]1[C@H]2COc3cc(OC)ccc3[C@H]2N2C(=O)N(c3ccc(C(F)(F)F)cc3)C(=O)[C@]12C	n	x	x	n	193	x
O=S1(=O)CCOCC(CC2CCCCC2)N1Cc1cccc(F)c1 (stereo not given)	x	n	n	x	x	n
O=C(NN=Cc1cc(Br)c(O)c(Br)c1)c1cccnc1	x	n	n	x	x	n
Cc1ccc2[nH]c(=O)c(CN(Cc3cccs3)Cc3nnnn3CC3CCCO3)cc2c1 (stereo not given)	n	n	n	n	105.2	n
Cc1ccc2occ(C=NNC(=O)c3ccccc3Br)c(=O)c2c1	x	n	n	x	x	n
SMILES	CCHFV vOTU inh	Mtb hypoxia rep	ugtP null kill	Vc quorum ag	PfHsp40 rescue	RN4220 kill
O=c1nc2scc(-c3ccccc3)n2c2ccccc12	n	n	91	n	n	n
COc1ccc2c(c1)Cc1sc(NC(C)=O)nc1-2	81	n	n	n	n	n
c1ccc(-c2ccc(OCCCn3cncn3)cc2)cc1	n	x	n	n	269	n
CC(C)CC(CO)N1CCN(Cc2ccc(Br)cc2)CCC1=O (stereo not given)	x	n	n	x	x	n
Cc1ccc(Cl)cc1NC(=O)C1CCCN1S(=O)(=O)c1ccc(-c2ccc(=O)[nH]n2)s1 (stereo not given)	n	n	96.6	n	n	96.5
Cc1oc2cc(Br)c(O)c(Br)c2c1-c1ccccc1	x	n	87	n	97	n
CN1/C(=C\C(=O)Nc2ccc(Br)cc2)C(C)(C)c2ccccc21	n	n	96	n	n	94
O=C(Nc1cccc(Cl)c1)c1ccccc1	n	n	n	n	n	n
CCOc1cc(C=NNS(=O)(=O)c2ccc(OC)cc2)ccc1OCCN1CCOCC1	x	n	n	x	x	n
O=C(COC(=O)c1ccc([N+](=O)[O-])o1)NC1CCCc2ccccc21 (stereo not given)	n	n	n	n	262	n
CC(C)CCNC(=O)c1onc(CSc2ccc(F)c(F)c2)c1C(=O)NCCC(C)C	n	n	n	n	37	n
O=c1oc2cc(Cl)ccc2n1CSc1nc2ccccc2s1	n	x	n	n	n	85
N#CC1=C(N)C(C#N)(C#N)C2(C(=O)Nc3ccccc32)C2CCCC=C12 (stereo not given)	n	n	n	n	30	n
CCOc1cc(CNCCO)cc(Br)c1OCc1ccc(Cl)cc1Cl	n	n	98	n	n	100
CC(C)=NNC(=O)c1c(O)c2ccccc2[nH]c1=O	n	n	n	n	100.3	n
O=C(NC(Cc1ccccc1)C(=O)OCc1ccccc1)c1nc[nH]c1C(=O)N1CCN(c2ccccc2)CC1 (stereo not given)	x	n	n	x	x	n
CN(C)CCNC(=O)c1onc(CSc2ccc(F)cc2)c1C(=O)NCCN(C)C	n	n	n	n	34	n
NS(=O)(=O)c1ccc(N/N=C/c2ccccc2C(=O)O)c([N+](=O)[O-])c1	n	x	x	n	n	x
CCN1C(=O)C(CC(=O)Nc2ccccc2Cl)N(NC(=O)c2cccc(F)c2)C1=S (stereo not given)	n	n	n	n	122	n
CC(C)COC(=O)C(C#N)=Cc1c[nH]c2ccccc12	x	n	n	x	x	n
COc1ccc(C=NNC(=O)C2C(=O)NCC2c2ccccc2)cc1O (stereo not given)	x	x	n	x	x	n
CC(=O)OCC1=C(C(=O)O)N2C(=O)C(NC(=O)c3ccc(COc4c(C)cccc4Cl)o3)C2SC1 (stereo not given)	n	n	100	n	n	96
COc1ccc(C(=O)/C=C/c2cccc(OCc3ccccc3)c2)cc1CSCC(=O)O	n	n	n	n	n	n
O=C(/C=C/c1cccc([N+](=O)[O-])c1)NC1CC2CCC1C2 (stereo not given)	n	n	n	n	51	n
Cc1ccc(CNC(=S)NC2CCC(C(C)(C)C)CC2)cc1 (stereo not given)	n	n	n	n	188	n
SMILES	CCHFV vOTU inh	Mtb hypoxia rep	ugtP null kill	Vc quorum ag	PfHsp40 rescue	RN4220 kill
COc1ccc(NS(=O)(=O)c2cccc(C(=O)NN=Cc3ccc(O)cc3)c2)cc1	x	n	n	x	x	n
Cc1ccc(CN2C(=O)CCC2C(=O)NC(C)C)cc1 (stereo not given)	n	n	n	n	77.6	n
Cc1c(C=CC(=O)c2ccc(O)cc2)cnn1C	x	n	n	x	x	n
COc1ccc(C=CC(=O)c2ccc([N+](=O)[O-])o2)cc1OC	x	x	100	x	x	n
CC(C)(C)OC(=O)NC(Cc1ccccc1)C(=O)NC(CO)C(O)C1CC1C(=O)NC1CCCCC1 (stereo not given)	x	n	n	x	x	n
CSCc1cc(N(C)c2ccccc2)nc(-c2ccccc2)n1	n	n	88	n	n	n
CCOC(=O)c1ccc(NC(=O)CC2OCCN(CC)C2=O)cc1 (stereo not given)	n	n	n	n	53	n
CCC(C)C(C)=NNC(=O)CNS(=O)(=O)c1ccc([N+](=O)[O-])cc1 (stereo not given)	x	n	n	x	x	n
c1ccc(Nc2ccccn2)cc1	n	n	n	n	n	n
